This is part of a sample that, as a whole, favours compounds with a hit. Of some 83,000 tested, about 20% had one in any assay.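 Treatment: one concentration, 48 hours, 96-well format. Scoring: percent growth, with anything below 10 considered active.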 Calls of active or inactive are those of the source.
Tests used:
Test in all cases: NCI-60 one-dose screen, 48 h (100 = growth as untreated, 0 = no growth, -100 = all killed)
SR leukemia = system: SR leukemia
RPMI-8226 leukemia = system: RPMI-8226 leukemia
OVCAR-8 ovarian = system: OVCAR-8 ovarian
OVCAR-5 ovarian = system: OVCAR-5 ovarian
OVCAR-4 ovarian = system: OVCAR-4 ovarian
SK-OV-3 ovarian = system: SK-OV-3 ovarian
IGROV1 ovarian = system: IGROV1 ovarian
OVCAR-3 ovarian = system: OVCAR-3 ovarian
HS 578T breast = system: HS 578T breast
NCI/ADR-RES ovarian = system: NCI/ADR-RES ovarian
T-47D breast = system: T-47D breast
BT-549 breast = system: BT-549 breast
MDA-MB-435 melanoma = system: MDA-MB-435 melanoma
SW-620 colon = system: SW-620 colon
MCF7 breast = system: MCF7 breast
HCT-116 colon = system: HCT-116 colon
HCC-2998 colon = system: HCC-2998 colon
KM12 colon = system: KM12 colon

Measured: growth

O=C(/C=C/c1ccc(F)cc1)Nc1ncc(Cc2ccc(F)cc2)s1
inactive: SR leukemia; 10 µM unless noted 25.2% | RPMI-8226 leukemia; 10 µM unless noted 44.9% | OVCAR-8 ovarian; 10 µM unless noted 51.9% | OVCAR-5 ovarian; 10 µM unless noted 62.8% | OVCAR-4 ovarian; 10 µM unless noted 64.3% | SK-OV-3 ovarian; 10 µM unless noted 41.4% | IGROV1 ovarian; 10 µM unless noted 46.8% | OVCAR-3 ovarian; 10 µM unless noted 12.4% | HS 578T breast; 10 µM unless noted 23% | NCI/ADR-RES ovarian; 10 µM unless noted 35.5% | T-47D breast; 10 µM unless noted 28% | BT-549 breast; 10 µM unless noted 67.3% | SW-620 colon; 10 µM unless noted 25.3% | MCF7 breast; 10 µM unless noted 17.9% | HCT-116 colon; 10 µM unless noted 29.4% | HCC-2998 colon; 10 µM unless noted 26.5% | KM12 colon; 10 µM unless noted 20.9%
active: MDA-MB-435 melanoma; 10 µM unless noted -48.2%

CC(=O)/C=C/c1ccc(OCc2ccc(Cl)cc2)cc1
inactive: SR leukemia; 10 µM 98% | SR leukemia; 100 µM 30% | RPMI-8226 leukemia; 10 µM 87.9% | RPMI-8226 leukemia; 100 µM 24.2% | OVCAR-8 ovarian; 10 µM 90.1% | OVCAR-8 ovarian; 100 µM 34.4% | OVCAR-5 ovarian; 10 µM 109% | OVCAR-5 ovarian; 100 µM 75% | OVCAR-4 ovarian; 10 µM 101% | OVCAR-4 ovarian; 100 µM 43.4% | OVCAR-3 ovarian; 10 µM 102% | OVCAR-3 ovarian; 100 µM 50.7% | HS 578T breast; 10 µM 97.3% | HS 578T breast; 100 µM 51.9% | NCI/ADR-RES ovarian; 10 µM 96.5% | NCI/ADR-RES ovarian; 100 µM 18% | T-47D breast; 10 µM 93.1% | T-47D breast; 100 µM 20.2% | BT-549 breast; 10 µM 102% | BT-549 breast; 100 µM 38% | MDA-MB-435 melanoma; 10 µM 94.5% | MDA-MB-435 melanoma; 100 µM 23.1% | SW-620 colon; 10 µM 104% | SW-620 colon; 100 µM 70.4% | MCF7 breast; 10 µM 94.2% | MCF7 breast; 100 µM 46% | HCT-116 colon; 10 µM 90.5% | HCT-116 colon; 100 µM 46.1% | HCC-2998 colon; 10 µM 101% | HCC-2998 colon; 100 µM 60.4% | KM12 colon; 10 µM 93.9% | KM12 colon; 100 µM 35.3%

CCN(Cc1ccccc1)c1ccc(/C=C2\COc3ccccc3C2=O)cc1
inactive: SR leukemia; 10 µM 67.5% | RPMI-8226 leukemia; 10 µM 110% | RPMI-8226 leukemia; 100 µM 20.5% | OVCAR-8 ovarian; 10 µM 95.3% | OVCAR-8 ovarian; 100 µM 47.6% | OVCAR-5 ovarian; 10 µM 101% | OVCAR-5 ovarian; 100 µM 98.7% | OVCAR-4 ovarian; 10 µM 102% | OVCAR-4 ovarian; 100 µM 52.1% | SK-OV-3 ovarian; 10 µM 89.4% | SK-OV-3 ovarian; 100 µM 65.2% | IGROV1 ovarian; 10 µM 99.1% | IGROV1 ovarian; 100 µM 40.2% | OVCAR-3 ovarian; 10 µM 108% | OVCAR-3 ovarian; 100 µM 19.1% | HS 578T breast; 10 µM 96% | HS 578T breast; 100 µM 59.4% | NCI/ADR-RES ovarian; 10 µM 101% | NCI/ADR-RES ovarian; 100 µM 23.4% | T-47D breast; 10 µM 78.3% | T-47D breast; 100 µM 12.3% | MDA-MB-435 melanoma; 10 µM 95.7% | SW-620 colon; 10 µM 87.4% | SW-620 colon; 100 µM 28.1% | MCF7 breast; 10 µM 81.5% | MCF7 breast; 100 µM 17.5% | HCT-116 colon; 10 µM 86.1% | HCT-116 colon; 100 µM 30.8% | HCC-2998 colon; 10 µM 102% | HCC-2998 colon; 100 µM 66.8% | KM12 colon; 10 µM 98.3% | KM12 colon; 100 µM 21.8%
active: SR leukemia; 100 µM 7.93% | MDA-MB-435 melanoma; 100 µM -44.7%

N#Cc1cc(-c2ccnc(Nc3ccc(NC(=O)CCl)cc3)n2)ccc1N1CCCC1
active: SR leukemia; 10 µM unless noted 1.78% | RPMI-8226 leukemia; 10 µM unless noted -24.3% | OVCAR-8 ovarian; 10 µM unless noted 6.56% | OVCAR-5 ovarian; 10 µM unless noted -9.19% | OVCAR-4 ovarian; 10 µM unless noted -20.8% | SK-OV-3 ovarian; 10 µM unless noted -48.6% | IGROV1 ovarian; 10 µM unless noted -1.3% | OVCAR-3 ovarian; 10 µM unless noted -46% | T-47D breast; 10 µM unless noted -68.2% | BT-549 breast; 10 µM unless noted -65% | MDA-MB-435 melanoma; 10 µM unless noted -47.6% | SW-620 colon; 10 µM unless noted -36.9% | MCF7 breast; 10 µM unless noted -19.1% | HCT-116 colon; 10 µM unless noted -37.2% | HCC-2998 colon; 10 µM unless noted -79.5%
inactive: HS 578T breast; 10 µM unless noted 12.6% | NCI/ADR-RES ovarian; 10 µM unless noted 10.9%

O=C(/C=C/c1cccc(Oc2ccc(Cl)cc2)c1)c1ccccc1
active: SR leukemia; 100 µM -25.1% | RPMI-8226 leukemia; 10 µM 0.961% | RPMI-8226 leukemia; 100 µM -30.3% | OVCAR-8 ovarian; 100 µM -50.8% | OVCAR-5 ovarian; 100 µM -82.2% | OVCAR-4 ovarian; 100 µM -80.1% | SK-OV-3 ovarian; 100 µM -93.7% | IGROV1 ovarian; 100 µM -49.9% | OVCAR-3 ovarian; 100 µM -94.3% | HS 578T breast; 100 µM -28.2% | NCI/ADR-RES ovarian; 100 µM -46.5% | T-47D breast; 100 µM -72% | MDA-MB-435 melanoma; 100 µM -84.8% | SW-620 colon; 100 µM -69.7% | MCF7 breast; 100 µM -45.3% | HCT-116 colon; 100 µM -82.2% | HCC-2998 colon; 100 µM -97.8%
inactive: SR leukemia; 10 µM 53.5% | OVCAR-8 ovarian; 10 µM 91.8% | OVCAR-5 ovarian; 10 µM 96% | OVCAR-4 ovarian; 10 µM 90.3% | SK-OV-3 ovarian; 10 µM 114% | IGROV1 ovarian; 10 µM 102% | OVCAR-3 ovarian; 10 µM 93.3% | HS 578T breast; 10 µM 97.5% | NCI/ADR-RES ovarian; 10 µM 98.8% | T-47D breast; 10 µM 77% | MDA-MB-435 melanoma; 10 µM 94.8% | SW-620 colon; 10 µM 19.7% | MCF7 breast; 10 µM 11.5% | HCT-116 colon; 10 µM 55.9% | HCC-2998 colon; 10 µM 107%

Source: PubChem BioAssay (NCI)
